# Data as given in PubChem BioAssay.
# The source made the active and inactive calls.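 Rule for the calls, unless noted: active = fluorescence slope higher than the sample average by over 3 SD (cut at about -0.22 in these data, passing the limit was not always enough); inactive = the rest.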
# What was measured:
# [1] = reduction of polyQ htt aggregates in cells – imaging, exon1htt(103Q)mCFP cells, high-content imaging, primary screen (AID 483;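 active = visual image review flags a hit and inhibition of aggregation exceeds 20%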;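 note: compound exposure lasted 3 days before fixation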;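 for nuclei count: percent of the per-plate median nuclei count of sample wells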); conditions: exon1htt(103Q)mCFP cell line, aggregate imaging, at 2 µM; inhibition of aggregation: stronger effect = higher value; nuclei count: measured here: cell count, toxicity
# [2] = endothelial E-selectin expression blockers – imaging, HUVEC, immunofluorescence, MLSMR starter and 10KST1 sets, primary screen (AID 487;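 active = visually confirmed hit in the image check and inhibition above 20%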;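 for inhibition: signal is fraction of cell area covered by stained E-selectin grains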;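 for nuclei count: 100% = median nuclei count of all wells on the same plate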); conditions: HUVEC TNFalpha-induced E-selectin immunofluorescence imaging, at 2 µM; inhibition: stronger effect = higher value; nuclei count: measured here: cell number, toxicity
# [3] = biological target: Voltage-gated potassium channel subunit beta-2 (Rattus norvegicus) (UniProt P62483); assay: inhibitors of rat Kvbeta2 reductase activity – biochemical, NADPH fluorescence, primary screen (AID 622); conditions: recombinant KvBeta, 4-cyanobenzaldehyde reduction, at 10 µM, stronger effect = higher value;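 note: slope of raw intensity against log time taken from 70 to 1610 s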
# [4] = biological target: Voltage-gated potassium channel subunit beta-2 (Rattus norvegicus) (UniProt P62483); assay: enhancers of rat Kvbeta2 NADPH turnover – biochemical, NADPH fluorescence, primary screen (AID 623;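 active = NADPH fluorescence slope more negative than the mean of all samples by about 3 SD, 99.7% confidence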;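 note: fluorescence intensity change per second fitted from 20 to 320 s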); conditions: Recombinant KvBeta, NADPH fluorescence decrease slope, 10 min; at 10 µM; stronger effect = lower value
# [5] = biological target: Alpha-2C adrenergic receptor (Homo sapiens) (UniProt P18825); assay: compounds altering alpha2C-coupled GIRK flux – cell-based, HEK293 alpha2C/GIRK1/2, thallium flux, primary screen (AID 624;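 active = fluorescence slope after compound addition differing from the mean of all screened samples at 99.7% confidence, in either direction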;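 note: slope of fluorescence ratio to pre-addition baseline per second over 15 to 24 s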); conditions: thallium flux BTC fluorescence, at 10 µM, actives lie on both sides
# [6] = blockers of RIG-like receptor reporter activation – cell-based, Sendai virus stimulus, luciferase, 10K MLSCN set, TLR/RLR signaling modifier project, primary screen (AID 602276;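 active = inhibition at or above 50% at 10 µM; inactive = inhibition below 50%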;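 note: firefly luciferase from ISG56 promoter only with Renilla not read in this screen; 0% = Sendai virus plus DMSO and 100% = medium plus DMSO without virus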); conditions: HEK293 RL24 IRF3 luciferase reporter, at 10 µM, stronger effect = higher value
# [7] = TLR3 IRF3 reporter activation blockers – cell-based, poly I:C stimulus, luciferase, 10K MLSCN set, primary screen (AID 602277;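 active = inhibition of the reporter signal at or above 50%; inactive = inhibition below 50%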); conditions: HEK293-TLR3 RL24 IRF3 luciferase reporter, at 10 µM, stronger effect = higher value
# [8] = biological target: Muscarinic acetylcholine receptor M4 (Homo sapiens) (UniProt P08173); assay: M4-linked GIRK flux change, two-sided – cell-based, HEK293 M4/GIRK, thallium flux, BTC-AM, M4 allosteric agonist project, primary screen (AID 625;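 active = fluorescence slope after compound addition differing from the mean of all tested samples at 99.7% confidence, mostly higher but some lower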;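 note: thallium influx through GIRK channels coupled to M4 in HEK293 cells with BTC-AM dye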); conditions: at 10 µM, actives lie on both sides
# [9] = Primary imaging screen for DUSP6 inhibitors that restore phospho-Erk in transfected HeLa cells, chemical complementation (AID 609;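 active = compounds giving at least 50% inhibition in the cell-based MKP-3 phosphatase rescue imaging test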;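 for inhibition: phospho-Erk level distribution per well compared with pooled transfected vehicle control wells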); conditions: HeLa MKP-3 transfected, phospho-Erk imaging KS statistic, at 10 µM, cells stimulated with TPA for 15 min
# [10] = biological target: Dual specificity protein phosphatase 6 (Homo sapiens) (UniProt Q16828); assay: as above; conditions: HeLa MKP-3 transfected, phospho-Erk imaging KS statistic; at 10 µM; stronger effect = higher value; cells stimulated with TPA for 15 min
# [11] = inhibitors of larval lipid processing in zebrafish, primary screen, whole organism, PED6 fluorescence, gall bladder and intestine (AID 686;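 active = a full or partial loss of lipid-probe fluorescence in the fish gall bladder, intestine or both, judged by eye; inactive = no fluorescence loss, or compound toxic to the fish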;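 note: larvae 5 to 7 days old with five fish per well; signal comes from phospholipase A2 cleavage of quenched PED6 carried via bile; overnight exposure to compound and PED6 before scoring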); conditions: Zebrafish larvae PED6 lipid processing, fluorescence scoring; screened at 20 µM (by protocol)
# [12] = loss of swimming-algae plug formation – whole organism, Chlamydomonas reinhardtii, WT vs cilia-less mutant, absorbance, 96-well, primary screen (AID 463189;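 active = inhibition at or above 50% relative to wild type and mutant plate controls; inactive = inhibition below 50%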;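 note: 0% = wild type cc124 cells in DMSO and 100% = ciliumless bld1 mutant cells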); conditions: Chlamydomonas reinhardtii gravitaxis, OD600 absorbance, 2 days; at 10 µM; stronger effect = higher value
# [13] = measured here: cell density z-score
# [14] = measured here: nuclear c-Myc green intensity z-score
# [15] = measured here: nuclear pErk red intensity z-score, stronger effect = higher value
# Chain of Dual specificity protein phosphatase 6 (Homo sapiens) (Q16828 whole entry, looked up): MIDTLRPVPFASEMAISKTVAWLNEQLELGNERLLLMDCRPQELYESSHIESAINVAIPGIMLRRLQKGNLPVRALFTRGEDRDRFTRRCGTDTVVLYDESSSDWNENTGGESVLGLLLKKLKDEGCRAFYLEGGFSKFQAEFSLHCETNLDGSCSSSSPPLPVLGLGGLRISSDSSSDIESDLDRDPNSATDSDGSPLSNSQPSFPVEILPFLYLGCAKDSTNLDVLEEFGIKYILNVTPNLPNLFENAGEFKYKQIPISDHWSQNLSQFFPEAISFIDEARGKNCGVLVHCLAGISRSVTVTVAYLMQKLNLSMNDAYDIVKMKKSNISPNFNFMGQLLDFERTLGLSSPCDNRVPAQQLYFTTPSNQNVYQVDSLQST
# Chain of Muscarinic acetylcholine receptor M4 (Homo sapiens) (P08173 whole entry, looked up): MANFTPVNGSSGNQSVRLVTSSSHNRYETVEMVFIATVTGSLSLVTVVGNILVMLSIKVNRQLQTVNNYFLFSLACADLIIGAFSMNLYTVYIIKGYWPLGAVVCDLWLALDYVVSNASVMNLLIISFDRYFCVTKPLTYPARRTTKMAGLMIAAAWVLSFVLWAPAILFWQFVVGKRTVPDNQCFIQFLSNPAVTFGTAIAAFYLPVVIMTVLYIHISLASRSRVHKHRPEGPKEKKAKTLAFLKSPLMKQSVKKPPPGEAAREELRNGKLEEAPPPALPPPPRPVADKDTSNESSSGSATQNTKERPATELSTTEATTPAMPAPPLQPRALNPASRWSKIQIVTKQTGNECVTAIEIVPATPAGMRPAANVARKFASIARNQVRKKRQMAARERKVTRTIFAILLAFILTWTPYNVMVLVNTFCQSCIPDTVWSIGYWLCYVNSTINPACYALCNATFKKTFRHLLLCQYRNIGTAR
# Chain of Alpha-2C adrenergic receptor (Homo sapiens) (P18825 whole entry, looked up): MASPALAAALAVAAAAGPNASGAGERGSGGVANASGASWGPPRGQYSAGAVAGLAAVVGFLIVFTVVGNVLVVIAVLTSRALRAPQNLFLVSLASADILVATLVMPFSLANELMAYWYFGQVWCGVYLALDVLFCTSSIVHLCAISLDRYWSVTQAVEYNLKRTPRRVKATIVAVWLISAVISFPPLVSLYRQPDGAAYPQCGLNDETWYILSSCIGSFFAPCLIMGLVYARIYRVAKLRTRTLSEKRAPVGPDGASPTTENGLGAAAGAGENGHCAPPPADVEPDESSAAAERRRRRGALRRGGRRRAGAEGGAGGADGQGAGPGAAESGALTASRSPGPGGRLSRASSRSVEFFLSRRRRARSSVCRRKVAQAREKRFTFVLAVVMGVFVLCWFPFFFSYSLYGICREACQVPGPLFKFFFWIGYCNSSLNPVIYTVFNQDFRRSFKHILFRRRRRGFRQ
# Chain of Voltage-gated potassium channel subunit beta-2 (Rattus norvegicus) (P62483 whole entry, looked up): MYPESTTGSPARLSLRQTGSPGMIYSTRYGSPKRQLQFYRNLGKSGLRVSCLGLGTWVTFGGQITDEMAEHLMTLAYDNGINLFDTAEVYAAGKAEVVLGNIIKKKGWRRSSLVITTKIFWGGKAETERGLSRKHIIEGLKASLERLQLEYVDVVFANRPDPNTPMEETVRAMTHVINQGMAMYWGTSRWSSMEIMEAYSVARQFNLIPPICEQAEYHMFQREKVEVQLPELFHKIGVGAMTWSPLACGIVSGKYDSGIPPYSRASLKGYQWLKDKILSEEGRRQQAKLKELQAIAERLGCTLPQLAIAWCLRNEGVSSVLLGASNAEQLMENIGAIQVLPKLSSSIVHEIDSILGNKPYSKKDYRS
compound,measurement,setting,value
O=C1[C@@H]2C(c3ccccc3Cl)=NO[C@@H]2C(=O)N1Cc1ccccc1,inhibition of aggregation,[1],-2.9% (inactive)
same,nuclei count,[1],90.6%
same,inhibition,[2],-238% (inactive)
same,nuclei count,[2],213%
same,fluorescence slope,[3],-0.328 (inactive)
same,NADPH fluorescence slope,[4],-5.7e-05 (inactive)
same,slope,[5],0.00529 (inactive)
same,inhibition,[6],9.22% (inactive)
same,inhibition,[7],12.2% (inactive)
Cn1c(=O)[nH]c2cc3ccccc3cc21,fluorescence slope,[3],-0.527 (inactive)
same,NADPH fluorescence slope,[4],-6.1e-05 (inactive)
same,fluorescence slope,[8],0.00589 (inactive)
same,inhibition,[6],4.54% (inactive)
same,inhibition,[7],5.31% (inactive)
Cc1cc(C)n(C(=O)CNC(=O)c2cccs2)n1,inhibition,[2],-109% (inactive)
same,nuclei count,[2],182%
same,z-score,[9]; [13],0.591
same,z-score,[9]; [14],-1.67
same,z-score,[9]; [15],-0.663
same,inhibition,[10],7.48% (inactive)
same,fluorescence slope,[3],-0.404 (inactive)
same,NADPH fluorescence slope,[4],-3.1e-05 (inactive)
same,fluorescence slope,[8],0.00505 (inactive)
same,outcome,[11],inactive
same,inhibition,[12],16.6% (inactive)
COc1ccc(OC)c(C2=NOC(C(=O)Nc3c(C)n(C)n(-c4ccccc4)c3=O)C2)c1 (centres undefined),fluorescence slope,[3],-0.546 (inactive)
same,NADPH fluorescence slope,[4],-2.8e-05 (inactive)
same,slope,[5],0.0073 (inactive)
same,inhibition,[6],-3.88% (inactive)
same,inhibition,[7],17.6% (inactive)
O=C(C1CCN(S(=O)(=O)c2cnc[nH]2)CC1)N1CCN(c2ncccn2)CC1,fluorescence slope,[3],-0.353 (inactive)
same,NADPH fluorescence slope,[4],-7e-05 (inactive)
same,slope,[5],0.00534 (inactive)
same,outcome,[11],inactive
same,inhibition,[6],-35.5% (inactive)
same,inhibition,[7],88.9% (active)
CC(C)CCNC(=O)NC(=O)CSc1nnc(COc2ccccc2Cl)o1,inhibition of aggregation,[1],13.9% (inactive)
same,nuclei count,[1],98.5%
same,inhibition,[2],-53.1% (inactive)
same,nuclei count,[2],126%
same,fluorescence slope,[3],-0.513 (inactive)
same,NADPH fluorescence slope,[4],-7.7e-06 (inactive)
same,fluorescence slope,[8],0.00525 (inactive)
same,inhibition,[6],9.99% (inactive)
same,inhibition,[7],21% (inactive)
O=P(O)(c1ccccc1)c1ccccc1O,inhibition,[2],2% (inactive)
same,nuclei count,[2],77.2%
same,z-score,[9]; [13],0.571
same,z-score,[9]; [14],0.329
same,z-score,[9]; [15],0.814
same,inhibition,[10],5.57% (inactive)
same,fluorescence slope,[3],-0.452 (inactive)
same,NADPH fluorescence slope,[4],-1.5e-05 (inactive)
same,fluorescence slope,[8],0.00546 (inactive)
same,outcome,[11],inactive
same,inhibition,[12],28.7% (inactive)
O=C(NCCC1=CCCCC1)C1CCN(S(=O)(=O)c2cccc3cccnc23)CC1,fluorescence slope,[3],-0.494 (inactive)
same,NADPH fluorescence slope,[4],2.4e-05 (inactive)
same,slope,[5],0.00594 (inactive)
same,inhibition,[6],-7.21% (inactive)
same,inhibition,[7],-9.62% (inactive)
Cc1ccccc1-c1nc(CS(=O)(=O)CC(=O)N(C)C2CCCCC2)c(C)o1,fluorescence slope,[3],-0.49 (inactive)
same,NADPH fluorescence slope,[4],-3.4e-05 (inactive)
same,slope,[5],0.00717 (inactive)
same,inhibition,[6],-5.9% (inactive)
same,inhibition,[7],-32.7% (inactive)
O=C(c1ccc(N2C(=O)C3CC=C(Cl)CC3C2=O)cc1)N1CCCCC1 (centres undefined),inhibition,[2],-148% (inactive)
same,nuclei count,[2],163%
same,z-score,[9]; [13],0.548
same,z-score,[9]; [14],-0.00489
same,z-score,[9]; [15],-2.02
same,inhibition,[10],15.1% (inactive)
same,fluorescence slope,[3],-0.379 (inactive)
same,NADPH fluorescence slope,[4],-2.5e-05 (inactive)
same,fluorescence slope,[8],0.00666 (inactive)
same,outcome,[11],inactive
same,inhibition,[12],-0.983% (inactive)
Cc1cc(C)cc(-n2ccnc2SCC(=O)Nc2ccc3c(c2)OCCO3)c1,fluorescence slope,[3],-0.57 (inactive)
same,NADPH fluorescence slope,[4],-3.9e-05 (inactive)
same,fluorescence slope,[8],0.00517 (inactive)
same,inhibition,[6],1.38% (inactive)
same,inhibition,[7],-4.03% (inactive)
CN(C)CCOC(c1ccccc1)c1ccccc1,inhibition,[2],-7% (inactive)
same,nuclei count,[2],124%
same,z-score,[9]; [13],-0.686
same,z-score,[9]; [14],0.456
same,z-score,[9]; [15],0.78
same,inhibition,[10],5.42% (inactive)
same,fluorescence slope,[3],-0.465 (inactive)
same,NADPH fluorescence slope,[4],-4.4e-05 (inactive)
same,slope,[5],0.00555 (inactive)
same,inhibition,[6],11.6% (inactive)
same,inhibition,[7],38.5% (inactive)
Cc1cccc(-n2ccnc2SCC(=O)Nc2cc(C)on2)c1,fluorescence slope,[3],-0.513 (inactive)
same,NADPH fluorescence slope,[4],3.9e-06 (inactive)
same,fluorescence slope,[8],0.00505 (inactive)
same,inhibition,[6],-19% (inactive)
same,inhibition,[7],-43.2% (inactive)
COc1ccc(CCN(C)CCCC(C#N)(c2ccc(OC)c(OC)c2)C(C)C)cc1OC (centres undefined),inhibition,[2],-110% (inactive)
same,nuclei count,[2],114%
same,z-score,[9]; [13],-0.13
same,z-score,[9]; [14],-0.251
same,z-score,[9]; [15],-0.441
same,inhibition,[10],12.4% (inactive)
same,fluorescence slope,[3],-0.461 (inactive)
same,NADPH fluorescence slope,[4],-2.2e-05 (inactive)
same,inhibition,[6],2.16% (inactive)
same,inhibition,[7],27% (inactive)
CCCNCC(O)COc1ccccc1C(=O)CCc1ccccc1 (centres undefined),inhibition,[2],-137% (inactive)
same,nuclei count,[2],129%
same,z-score,[9]; [13],-0.576
same,z-score,[9]; [14],0.234
same,z-score,[9]; [15],0.603
same,inhibition,[10],-4.44% (inactive)
same,fluorescence slope,[3],-0.521 (inactive)
same,NADPH fluorescence slope,[4],-4.9e-05 (inactive)
same,slope,[5],0.00393 (inactive)
same,inhibition,[6],9.47% (inactive)
same,inhibition,[7],42.6% (inactive)
Cc1ccc2oc(=O)c3cnn(CC(=O)N4CCCc5ccccc54)c3c2c1,fluorescence slope,[3],-0.49 (inactive)
same,NADPH fluorescence slope,[4],1.1e-05 (inactive)
same,slope,[5],0.00798 (inactive)
same,inhibition,[6],29.3% (inactive)
same,inhibition,[7],19.2% (inactive)
